Screen size: about 65,000 compounds; about 2,100 (3.2%) showed an effect of 50% or more. The median lay at about -52%. What follows is part of a selection rich in strong results, with near analogues and random picks from the rest.
These molecules were tested on Plasmodium falciparum (assay: Screen against P. falciparum Asexual Blood Stage (ABS), at 5uM). Details: tested at 5 uM.
Format: functional, Dd2

| SMILES | INHIBITION [%] |
| --- | --- |
| Cc1ccc(S(=O)(=O)N2CCN(C)c3ccncc32)cc1F | 61.6 |
| Cc1cc(C(=O)N[C@H]2CN(CCO)C[C@@H]2C2CC2)sc1C | 60.8 |
| Cc1csc2ncnc(N3CCC(Cn4cc(C(C)(C)N)nn4)CC3)c12 | 35 |
| Cc1cc(C[C@@H]2CCC[C@H]2NCc2cccc(F)c2F)on1 | -58.5 |
| Cc1nc(C)c(C(C)NCc2c(C)nn(CC(C)C)c2N(C)C)s1 (centres undefined) | -40.1 |
| Cc1ccc(C(=O)N2CCc3ncnc(-c4cnn(C)c4)c3CC2)o1 | -34.2 |
| c1ccc(CCN2CCCC(Cn3ccnc3)C2)cc1 (centres undefined) | 64.5 |
| Cc1cccc(CN2CCC3(CC2)NC(=O)CC3c2ccccc2)n1 (centres undefined) | -3.5 |
| Cc1nn(C)c(N(C)C)c1CNCC(O)COc1cccc(F)c1 (centres undefined) | -0.711 |
| CN1CCCC1CNC(=O)CCCOc1ccc(F)cc1 (centres undefined) | 48.7 |
| c1cnc(N2CCC3(COCc4cnc(-c5cccnc5)nc43)C2)nc1 (centres undefined) | -78.5 |
| CCC(=O)N1CCCN(Cn2nc(C)c(Br)c2C)CC1 | -101 |
| COc1cc(NC(=O)NCc2nccn2C)ccc1Br | -84.1 |
| COc1cc(F)c(S(=O)(=O)N2CCN(C)Cc3ccccc32)cc1OC | 13.8 |
| Clc1ccc(N2CCN(CCCN3CCCCC3)CC2)nc1 | 69.2 |
| Cc1nc(CNC(=O)Nc2ccc(N(C)C)nc2)sc1C | -121 |
| COc1cc(CCC(=O)NCC2CCCN2C)ccc1OCC(F)(F)F (centres undefined) | 43.4 |
| COc1cccc(C(=O)N2C[C@@H](c3ccccc3)[C@@H]3NCCCC[C@@H]32)c1 | 16.7 |
| Cn1nc(C(=O)NCc2ccc(Cl)cc2)c2c1CCS(=O)(=O)C2 | -79 |
| Cc1c(CN2CC[C@@H](N3CCC(O)CC3)[C@H](O)C2)[nH]c2ccc(Cl)cc12 | 54.6 |
| Cc1cc(C)c2nc(C3CC3)cc(C(=O)N3CCCC3C(N)=O)c2c1 (centres undefined) | -98.6 |
| Cn1nccc1C(=O)N1CCCN(CCCc2ccccc2)CC1 | -14.1 |
| CNS(=O)(=O)c1cc(C)c2[nH]c(=O)cc(C)c2c1 | -73.5 |

| SMILES | INHIBITION [%] |
| --- | --- |
| CNC(=O)Cc1ccccc1NC(=O)N[C@H]1c2ccccc2C[C@H]1O | -69.7 |
| CC(C)CN1CC[C@@H]2[C@@H]1CCN2S(=O)(=O)c1cccs1 | 17.9 |
| Clc1cc(NCc2ccncc2)nc2[nH]ccc12 | 64.9 |
| Cc1cc2c(N3CCC(N(C)Cc4nccs4)CC3)ncnc2s1 | -19.4 |
| CS(=O)(=O)N1CCN(C(=O)C2CSCCC(=O)N2)CC1 (centres undefined) | -38.6 |
| COc1cccc(Cn2c(C3CCNCC3)cc3cccnc32)c1 | 66.1 |
| CN(C)c1nccc(C2CN(c3ccccc3)CCO2)n1 (centres undefined) | -40.1 |
| CCc1nc(C2CCCN2Cc2nnc(C3CCC3)o2)no1 (centres undefined) | -88 |
| CCOc1c(F)cccc1C(=O)N(c1cccnc1)C(C)C | -2.56 |
| COC[C@@H]1CC[C@H]2[C@H](CCN2S(=O)(=O)c2ccc(C)cc2)O1 | -3.1 |
| CN1CCO[C@H]2CN(S(=O)(=O)c3ccc(C#N)cc3)C[C@H]21 | -81.8 |
| COc1ccc(-n2ccc(C(=O)NCCN3CCCC(C)C3)n2)cc1 (centres undefined) | 7.72 |
| COCC(=O)NCc1cc(=O)n2c(n1)CN(C)CCC2 | -101 |
| CC(C)NCC1(COc2ccccc2)C[C@@H](O)[C@@H](O)C1 (some centres undefined) | 60.4 |
| CC(C)Oc1ncnc2c1CCN(Cc1cccs1)CC2 | -52.8 |
| CC(C)(C)C(=O)N1C[C@H](c2ccsc2)[C@H]2CN(Cc3cccs3)CC[C@H]21 | 29.8 |
| C[C@@H]1CN(C(=O)c2nc3ccc(Cl)cn3c2-c2ncc[nH]2)C[C@H](C)O1 | 49.4 |
| COc1ccc(S(=O)(=O)C2CCN(C(=O)c3cc(C)cs3)CC2)cc1 | -23.3 |
| O=S(=O)(c1ccc(-c2cnco2)cc1)N1CCC2(CCCNC2)C1 (centres undefined) | 47 |
| CC1=N[C@@]2(CC[C@@H]3CN(Cc4ccc(C)cc4)C[C@@H]32)C(=O)N1CC1CC1 | 30.2 |
| CCC(=O)N1CCCC1c1ccsc1 (centres undefined) | -72.1 |
| Cc1cc(=O)n2nc(-c3cccs3)nc2n1CC(=O)NC(C)C | -10.8 |
| CCCC1CCCN(Cc2csc(-c3cnn(C)c3)n2)CC1 (centres undefined) | 54.1 |

| SMILES | INHIBITION [%] |
| --- | --- |
| CC(C)(C)n1ncc(NCC(O)c2ccccc2)c(Cl)c1=O (centres undefined) | -162 |
| N#Cc1cc(C#N)c(SCC(=O)Nc2ccc(F)cc2)nc1N | 67.3 |
| CSCCCNC(=O)C(c1ccccc1C)N(C)C (centres undefined) | -35.8 |
| COC[C@]1(O)CCN(C2CCN(c3ccc(OC)cc3)CC2)CC1(C)C | -57.6 |
| COc1c(CNCc2ccccc2Cn2cncn2)c(C)nn1C | 3.03 |
| Cc1cc(N2CCN(C(=O)c3cc(Cl)c[nH]3)CC2)nc(C)n1 | -19.7 |
| Cc1ccc(-c2cc(C(=O)NCCCc3csc(N)n3)[nH]n2)o1 | 22 |
| O=C(c1csc(-c2ccc(C(F)(F)F)cc2)n1)N1CCCNCC1 | -4.67 |
| c1csc(CN2CCCN(c3ccc(Cn4ccnc4)cn3)CC2)c1 | -41.4 |
| O=C(COc1ccc(F)cc1)N1CCO[C@H]2[C@@H](OCC3CC3)CC[C@@H]21 | -24 |
| Cc1ccc(CN2CCC3(CCCN(Cc4ccc(F)c(F)c4)C3)C2)o1 (centres undefined) | 28.1 |
| N#Cc1ccc(C2CC(=O)Nc3c2cnn3C2CCCC2)cc1 (centres undefined) | 53.3 |
| COc1ccc(S(=O)(=O)NC(=O)COc2ccc3c(c2)CCC3)cc1 | -119 |
| COCC1(Nc2nc(C)nc3c2cnn3C)CCCC1 | -142 |
| CN(C)CCN(Cc1ccc(Cl)cc1)C(=O)c1cnccn1 | 35.1 |
| CCOCCN1CCN(CCOCC(F)(F)F)CC1 | -38.7 |
| Cc1cccc(-c2c[nH]c(C3CCCN3)n2)c1 (centres undefined) | -5.91 |
| CC(C)c1nn(C)c(Cl)c1CNCc1cccnc1N(C)C | -8.45 |
| CC(C)Oc1ncnc2c1CCN(Cc1ccoc1)CC2 | 31.6 |
| O=C(NCC1CC1)[C@@H]1CCO[C@@H]2CCN(Cc3ccsc3)C[C@H]21 | 50.9 |
| Cc1cccc(CN2CCC3(CC(C(=O)NCC(C)C)=NO3)C2)c1 (centres undefined) | -93.1 |
| CN(C)C(=O)CN1C[C@H]2CC[C@@H](C1)N(C(=O)CCn1cncn1)C2 | -87.6 |
| c1ccc(-n2nnnc2CNCC2CCCN2c2cccnn2)cc1 (centres undefined) | -59.9 |

Source: ChEMBL document CHEMBL4513216, “Probing the Open Global Health Chemical Diversity Library for Multistage-Active Starting Points for Next-Generation Antimalarials” (ACS Infect Dis, 2020)
